The sample as a whole holds a higher share of hits than the screen did.
G9a block = blocks human histone lysine methyltransferase G9a. G9a H3K9 monomethylation, AlphaScreen, 2 h. Potency, µM (highest dose often 102 µM), without a hit: top-dose activity, negative = inhibition, actives largely listed as inhibitors. actives 8.8% (n = 350,000). AID 504332; further: on the % scale 0 is the no-effect control and ±100 the full control effect; nearly all actives have a fitted effect of over 75% in size
Target sequence (Q96KQ7 913-1193 limits assumed): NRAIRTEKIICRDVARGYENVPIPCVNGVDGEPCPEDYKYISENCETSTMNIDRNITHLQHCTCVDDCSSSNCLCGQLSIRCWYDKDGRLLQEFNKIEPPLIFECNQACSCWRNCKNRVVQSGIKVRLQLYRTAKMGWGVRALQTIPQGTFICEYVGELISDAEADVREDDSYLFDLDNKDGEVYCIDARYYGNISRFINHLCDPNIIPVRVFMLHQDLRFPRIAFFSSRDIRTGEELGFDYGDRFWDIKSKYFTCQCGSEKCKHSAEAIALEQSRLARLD
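AlphaScreen detection with an anti-monomethyl H3K9 antibody quantified product after a 2 h room-temperature reaction containing 500 nM biotinylated H3K9 peptide, 20 µM SAM and 20 nM enzyme, which had been preincubated 15 min with compound.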
Glioma ERSR ind = induces the endoplasmic reticulum stress response in human glioma cells; Potency, µM, without a hit: top-dose activation, actives largely listed as activators; U87-MG GRP78 promoter luciferase reporter, 16 h; actives 0.02% (n = 420,000); further: series mostly up to about 76 µM; % of control where 0% means no effect; nearly all actives have a fitted effect of over 35% in size
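ERSR induction read as luciferase luminescence (Bright-Glo, 10 min at room temperature) in stably transfected human U87-MG glioma cells exposed to compounds for 16 h, using GRP78 as sensor.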
VDR inh = blocks the human vitamin D receptor; VDR-SRC2-3 peptide fluorescence polarization, 2 h; P11473; actives 0.93% (n = 400,000); AID 504847; Potency, µM, without a hit: max response, negative = inhibition, most hits filed as inhibitors; further: on the % scale 0 is the no-effect control and ±100 the full control effect
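Measured by FP: displacement of SRC2-3 coactivator peptide from VDR by library compounds, following a two-hour ambient incubation.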
12-LOX inh = inhibitors of human 12S-lipoxygenase ALOX12. P18054. purified 12hLO, xylenol orange hydroperoxide absorbance. Potency, µM (series often up to 108 µM), for inactives: at the highest dose activity change, negative = inhibition, hits mostly inhibitors. actives 1.1% (n = 580,000). AID 1671190; further: on the % scale 0 is the no-effect control and ±100 the full control effect
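Purified human 12hLO (150 nM final) in 25 mM Hepes, 0.01% Triton X-100, pH 7.0 was preincubated 15 min at room temperature with compound. Then 40 uM arachidonic acid was added, 30 min. Hydroperoxide was read by Fe-XO absorbance ratio 573/405 nm.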
Sfp inh = inhibitors of Bacillus subtilis Sfp phosphopantetheinyl transferase; Biochemical Sfp PPTase activity, qHTS; Q9F4F7; Potency, µM, without a hit: largest response in the series, negative = inhibition, usual class: inhibitors; AID 1490; actives 3.5% (n = 310,000);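 further: the enzyme is Sfp with the accession as filed and its product quenches rhodamine fluorescence; 0% = enzyme reaction without inhibitor and -100% = no enzyme wells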
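Buffer: 50 mM Hepes-Na pH 7.6, 10 mM MgCl2, 0.01% Nonidet P-40, 0.01% BSA. Enzyme 15 nM, pre-exposed to compound 15 min; substrates then added and fluorescence change tracked over 30 min.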
Active calls of the source: *; u = inconclusive; x = no result shown; [ ] = another dose, or the depositor's remark. The call rests on the fitted dose curve; in most records, active means well fitted curve in the direction sought with a large enough effect; inconclusive means small, poorly fitted or top-dose-only effect, or another doubt; inactive means no such curve, though single readings can be large; an effect the other way counts as inactive or inconclusive. Potency means the concentration at half of the fitted maximal effect.

SMILES	G9a block	Glioma ERSR ind	VDR inh	12-LOX inh	Sfp inh
COc1cccc(CN(C)C(=O)CNC(=O)c2ccc(-c3ccccc3)cc2)c1OC	45µM*	-4%	-3%	13%	-2%
Cc1ccc2cc(CN(C(=O)c3ccco3)c3ccccc3)c(=O)[nH]c2c1	u	-2%	-17%	0%	28µM*
CNC(=O)COC(=O)/C=C/c1c(C)nn(-c2ccccc2)c1C	50µM*	-2%	-6%	-9%	13%
Cc1ccc(C2=NNC(=Nc3ccc(F)cc3)SC2)cc1	u	1%	-3%	u	u
Cc1nn(C)c(C(=O)NNC(=S)Nc2ccc(F)cc2)c1[N+](=O)[O-]	u	-5%	8%	6%	20%
Cc1nc(CN2CCN(S(=O)(=O)c3ccc(F)c(F)c3)CC2)cs1	x	x	x	49%	x
Cc1cc(C)c(C(=O)COC(=O)c2ccc([N+](=O)[O-])o2)cc1C	u	-2%	13%	-17%	1%
O=C(CSc1ncn[nH]1)OCN1C(=O)c2ccccc2C1=O	35µM*	0%	7%	u	-21%
Cc1ccc2nc(C)cc(C(=O)NC3CCS(=O)(=O)C3)c2c1 (configuration not stated)	x	x	x	28%	x
CCOc1ccc2c(c1)-c1c(ssc1=S)C(C)(C)N2C(=O)CSC1=NCCS1	8.9µM*	-5%	-20%	u	10%
CCOC(=O)CC1=C(C(=O)OCC)C(c2ccc(OC)cc2OC)C(C#N)=C(N)O1 (configuration not stated)	56µM*	-4%	-4%	-6%	79µM*
CCOC(=O)C(NC(=O)c1cccc(Cl)c1)(Nc1sc2c(c1C(N)=O)CCC2)C(F)(F)F (configuration not stated)	20µM*	5%	-18%	u	-26%
CC(C)OC(=O)CC1C(=O)NCCN1C(=S)NC(=O)c1ccc(F)cc1 (configuration not stated)	40µM*	2%	2%	-21%	-25%
Cc1cc(Cl)ccc1N=c1ssnc1Cl	1.8µM*	-4%	u	u	7.1µM*
Cc1c(-c2ccccc2)nn2c1NC(=O)CC2C(=O)Nc1ccc2c(c1)OCO2 (configuration not stated)	x	x	x	-25%	x
Nc1nccnc1C(=O)Nc1ccc2ccccc2n1	x	x	x	10µM*	x
CSc1ccccc1NC(=O)Cn1nc([N+](=O)[O-])cc1C	28µM*	-2%	4%	-12%	56µM*
c1ccc(-c2onc(-c3ccco3)c2-c2ccc3[nH]ccc3c2)cc1	40µM*	0%	10%	u	-11%
CCOC(=O)CC1=C(C(=O)OCC)C(c2ccc(C)o2)C(C#N)=C(N)O1 (configuration not stated)	25µM*	-4%	-8%	-6%	-9%
COC(=O)CCS(=O)(=O)c1nc(-c2ccccc2)cc(C(F)(F)F)n1	-24%[12.7 µM]	-17%	20µM*	x	-21%
CC1CC(C)CN(C(=O)COC(=O)/C=C/c2ccco2)C1 (configuration not stated)	x	2%	-19%	179%	x
NC(=O)c1c(NC(=O)c2ccncc2)sc2c1CCCC2	u	5%	5%	-20%	9%
CC(C)CCN1C(=O)CC[C@]2(C(=O)N(C)Cc3ccco3)CCCC[C@@H]12	x	x	x	13%	x
CC(=O)c1c(C)[nH]c(C(=O)C(C)Oc2ccc(F)c(F)c2)c1C (configuration not stated)	x	x	x	-41%	x
CCCCCCC1C(C#N)=C(N)OC2=C1C(=O)CC(C)(C)C2 (configuration not stated)	-5%[59 µM]	-4%	-11%	-6%	11%
SMILES	G9a block	Glioma ERSR ind	VDR inh	12-LOX inh	Sfp inh
COC(=O)/C(=N/Nc1ccccc1C)Sc1nnc(C(O)c2ccccc2)n1-c1ccccc1 (configuration not stated)	16µM*	0%	6%	u	u
CCc1nc2ccc(C(=O)NCCc3ccc(OC)c(OC)c3)cc2nc1CC	-6%	-4%	-6%	19%	1%
O=C(Nc1ccc(-c2ccc(Cl)cc2)cc1)c1ccncc1	x	x	x	7.1µM*	x
CCOc1ccc(OCCCCNC(C)(C)C)cc1	22µM*	-3%	2%	u	u
Cn1nc(C(=O)Nc2ccnn2Cc2ccc(Cl)cc2Cl)c2ccccc2c1=O	x	x	x	0%	x
CC(=O)N1CCN(C(C(=O)O)c2cn(Cc3ccccc3)c3cc(C(=O)O)ccc23)CC1 (configuration not stated)	x	x	x	-29%	x
O=C(c1cccs1)N1CCC(Oc2ccccc2)C1 (configuration not stated)	x	x	x	16%	x
Cc1nc2cc(NC(=O)C3COc4ccccc4O3)ccc2s1 (configuration not stated)	50µM*	1%	5%	18%	-2%
O=C(NCc1cccnc1)N1CCN(S(=O)(=O)c2cc(Cl)ccc2Cl)CC1	x	x	x	-4%	x
CCOC(=O)C1=C(O)/C(=C/c2cc(OC)c(O)c(OC)c2)SC1=Nc1ccc(OC)cc1	8.9µM*	-5%	-17%	-17%	-24%
CC(C)CC(=O)Nc1ccc(-c2nc3cc(Cl)ccc3o2)cc1	x	x	x	-1%	x
N=c1n(CCN2CCCCC2)c2ccccc2n1CC(O)c1ccc(Cl)c(Cl)c1 (configuration not stated)	18µM*	-7%	0%	u	u
COc1ccc(C(=O)NC(=S)Nc2ccccc2N2CCCCC2)cc1[N+](=O)[O-]	10%[59 µM]	-5%	-1%	40µM*	9%
CCOC(=O)c1c(NC(=O)c2cc(-c3cccc(O)c3)on2)sc(C(C)=O)c1C	u	-1%	-9%	7%[57.4 µM]	-4%
C=CCN(CC=C)c1nc2ccccc2nc1C(C#N)C(=O)OCCOC (configuration not stated)	50µM*	4%	13%	0%	1%
CCC(CC)C(=O)Nc1nnc2n1CCS2	u	-3%	-3%	u	x
CCN1CCCc2cc(CN(CCN3CCOCC3)C(=S)Nc3cc(F)cc(F)c3)ccc21	16µM*	-3%	9%	14%	12%
c1csc(C2Nc3cccc4cccc(c34)N2)c1	u	-7%	u	u	u
C/C(N)=C(/C#N)C(=O)CSc1nc2ccccc2c(=O)n1Cc1ccc(F)cc1	-44%	-1%	-11%	8%	71µM*
CC(=O)N(C)c1ccc(N=Cc2cc3c(cc2[N+](=O)[O-])OCO3)cc1	x	-1%	7%	-76%	x
C=CCN1CCCC(C(=O)OCC)C1 (configuration not stated)	x	x	x	12%	x
